# Whole data set: some 33,000 sequences, median “E-score (-0.5 to 0.5)” near -0.054, cut for the highest 2% near 0.35. For the sample, the highest values were picked, then their nearest neighbours and some sequences at random.
# Target: T1, Stb5 (UniProt P38699)
# T1 sequence: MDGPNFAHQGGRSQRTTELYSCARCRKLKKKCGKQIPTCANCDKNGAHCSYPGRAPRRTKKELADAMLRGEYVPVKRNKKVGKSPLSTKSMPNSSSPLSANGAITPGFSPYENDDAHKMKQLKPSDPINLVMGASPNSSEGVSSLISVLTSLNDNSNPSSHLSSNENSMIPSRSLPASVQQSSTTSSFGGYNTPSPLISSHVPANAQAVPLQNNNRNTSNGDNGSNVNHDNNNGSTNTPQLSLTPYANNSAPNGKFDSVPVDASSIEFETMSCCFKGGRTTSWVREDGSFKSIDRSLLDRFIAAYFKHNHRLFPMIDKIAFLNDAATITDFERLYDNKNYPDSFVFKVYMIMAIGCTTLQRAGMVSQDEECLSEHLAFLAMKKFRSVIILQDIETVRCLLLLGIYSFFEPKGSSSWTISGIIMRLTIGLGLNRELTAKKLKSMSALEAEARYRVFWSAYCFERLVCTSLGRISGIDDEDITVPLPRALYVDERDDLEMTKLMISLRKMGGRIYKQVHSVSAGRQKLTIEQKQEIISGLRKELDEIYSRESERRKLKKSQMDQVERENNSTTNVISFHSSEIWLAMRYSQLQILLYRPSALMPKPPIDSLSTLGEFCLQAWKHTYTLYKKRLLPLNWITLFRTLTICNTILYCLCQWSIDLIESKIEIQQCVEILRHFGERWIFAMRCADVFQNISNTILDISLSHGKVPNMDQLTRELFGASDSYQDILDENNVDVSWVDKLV
# Assay: PBM E-score (8-mer binding enrichment) (E-score (-0.5 to 0.5)); higher = stronger / more preferred TF binding
# Settings: protein concentration: 200 nM; construct: GST-full length
# Outline: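 E-scores (a modified Wilcoxon-Mann-Whitney statistic) were assigned by the Universal PBM Analysis Suite to every ungapped eight-base word pooled with its reverse complement. The input came from universal all-10-mer Agilent arrays made double-stranded by primer extension and probed with GST-tagged yeast transcription factors at about 100-200 nM. Fluorescent anti-GST detected bound protein, and masliner normalised the scans.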
row,Sequence,PBM E-score
1,CGTTGGAC,-0.0247
2,AGAATGGG,-0.212
3,GTCGGTGA,0.374
4,AGAGTTAA,-0.131
5,ATATCACC,0.436
6,AAGGTGCT,-0.0966
7,AAGCCGCG,0.287
8,CGGGCGGA,0.359
9,ATACACCA,-0.0712
10,CTATAATC,0.019
11,ACCGCACG,0.153
12,AGCGGGCC,0.23
13,AGCGCCCG,0.198
14,TACCCCGA,0.407
15,GACACCTC,-0.0935
16,AAGTCCCT,-0.209
17,TTCACAAA,-0.00748
18,CAGCGGCA,0.198
19,AATGTGCC,0.145
20,ATGCCGGA,0.373
21,GCGGGCAA,0.171
22,CCGGCACC,0.278
23,CGCCTCGA,0.0565
24,CCCAACCA,-0.0714
25,GGGACCTA,0.138

row,Sequence,PBM E-score
1,AAACGGAT,0.197
2,ACTATCCA,0.0766
3,CAATACCG,0.332
4,GAGAGTGC,-0.209
5,GCCCGACC,0.306
6,CCGCGCGG,0.404
7,ATATGAAA,-0.119
8,AACTCCGT,0.444
9,CACCACAA,-0.0283
10,CGGCGGAC,0.377
11,AGGAACTA,0.0488
12,CGAGTTTC,-0.0887
13,AATGCCGG,0.401
14,CTCCGAGC,0.102
15,ACGGAGCG,0.299
16,GGGACCGA,0.257
17,CCCGCTAC,0.216
18,CGGTCGTA,0.381
19,CAGCTGAG,-0.231
20,CTAGTACC,0.226
21,CAGCACTG,-0.172
22,AATATATT,0.208
23,TCTAGTCA,-0.11
24,CTCTTGTC,-0.198
25,CTCTTATC,-0.11

row,Sequence,PBM E-score
1,CTGCTGGC,-0.124
2,AGAGTGCT,-0.0924
3,ATGATCGG,0.297
4,AGACACCA,-0.13
5,GAACCGCC,0.187
6,CCGTGTTC,0.137
7,CACCGGTA,0.408
8,GGTTGGAC,-0.0385
9,ATACCGAT,0.353
10,ACCGGCGT,0.365
11,ATTACCTG,-0.0469
12,CGGAAATC,0.0555
13,AATATCCA,-0.00669
14,GAGACCGA,0.257
15,AATCCGCG,0.21
16,CCAAGCAA,-0.148
17,CCTCTATA,-0.232
18,TTGGACAA,-0.195
19,AAAACCCG,0.379
20,AAGGATCT,-0.117
21,AGCCGTTA,0.0306
22,CCCGAACC,0.144
23,TGCCAGAA,-0.307
24,AGCGGCGG,0.401
25,ACCTTAAT,0.0412

row,Sequence,PBM E-score
1,GTAGTAAC,0.12
2,CGTTTGCA,0.0334
3,CGGAGCTA,0.446
4,ACACCGAC,0.466
5,ACCGCTAT,0.33
6,AGCTATCG,-0.103
7,CTGCTAGA,0.0321
8,GGGATGAA,0.0485
9,AGTCCGTA,0.284
10,AGGTCCTG,-0.205
11,CGCCGATC,0.363
12,AACGACGT,-0.0504
13,AGAGCGGA,0.312
14,AGATCCAT,0.0463
15,ACGCAGAG,-0.218
16,CCAATATA,-0.07
17,ACACAGAG,-0.0564
18,CAACGCCG,0.318
19,AAAACGCG,0.0108
20,ACATCCGC,0.339
21,ATAACGCG,0.0524
22,TAAATCGA,-0.267
23,AGGACCTA,0.141
24,CAAGGCTG,-0.26
25,ACACACCT,-0.0405

row,Sequence,PBM E-score
1,AACCCGAT,0.222
2,ATCTCTGA,-0.172
3,GCGCCTCC,-0.0611
4,AAGCCGCT,0.134
5,GCGACAGC,0.105
6,ATCTCCAG,0.0194
7,GACCGACA,0.341
8,CTGTGCGA,-0.121
9,AGCTACAC,-0.174
10,TACCGCTA,0.306
11,GGGCGGCA,0.323
12,ACCGCCGG,0.414
13,CGCGGAGA,0.287
14,AAACTCAC,-0.172
15,CCGCGGAC,0.362
16,CATCGCTC,-0.00533
17,TACCGACA,0.356
18,CCCCCGAA,0.213
19,TGCGGACA,0.286
20,TATACCGA,0.26
21,AAAGCGGA,0.352
22,CGGGCGGC,0.308
23,AAGATCGG,0.352
24,CAAGAGGG,-0.306
25,GGGGGAAA,0.165

row,Sequence,PBM E-score
1,AAGTCCGG,0.43
2,CCACCGAG,0.0738
3,CGTGTCCC,-0.0774
4,CATAGCGC,0.161
5,AAACCGCT,0.0494
6,GCGCCGTA,0.253
7,CCCGACAC,0.34
8,CGACAGTA,0.0893
9,ATTGGAGC,-0.193
10,AACAGTTG,-0.0985
11,AAGTTCCT,-0.098
12,ACGACGCG,-0.0646
13,CGGTCTCC,0.195
14,CTGATAGA,-0.0917
15,ATTCTTGG,-0.0109
16,AGCCCCGC,0.421
17,GTTCGATA,-0.036
18,GGAGTTAA,0.398
19,CGGTAATA,0.457
20,GAGCGGAC,0.376
21,CGGCAGTA,0.4
22,GGCGGACC,0.412
23,CTAACGCC,0.316
24,GGGGCATA,0.083
25,TTCACCAA,-0.0231

row,Sequence,PBM E-score
1,ATCGCCGC,0.385
2,AATCTGTG,-0.207
3,AGGCGGAG,0.356
4,AACTAGCC,-0.148
5,CAAGACCG,0.312
6,GCACCACA,-0.0487
7,ATTGAAAT,-0.0501
8,AACGCGAC,-0.173
9,ATTCCGAC,0.254
10,AACCGGCA,0.106
11,GACGGTGC,0.392
12,ACCGGACT,0.376
13,ACTGAAGC,-0.111
14,AGCGGTTC,0.0808
15,GTTAACCA,-0.181
16,ATCGGTCC,0.396
17,ACGCCCGC,0.28
18,ACGCTTTC,-0.205
19,AATGCCCC,0.128
20,TGTCGGAA,0.26
21,CACGGACA,0.211
22,AATGTGCA,-0.241
